In assay [1] the target is Rap guanine nucleotide exchange factor 3 (Homo sapiens) (UniProt O95398). Nature of the assay: Confirmatory qHTS for agonist of cAMP-regulated guanine nucleotide exchange factor 3 (EPAC1) (AID 1645881).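 Note: EPAC1 catalysed release of BODIPY-GDP from Rap1B seen as fluorescence loss; nearly all actives have a fitted effect of over 75% in size.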 The following applies: EPAC1 Rap1B BODIPY-GDP exchange fluorescence; series mostly up to 154 µM. A general note: Quantitative high-throughput screening tests each substance at several concentrations.
Chain of Rap guanine nucleotide exchange factor 3 (Homo sapiens) (O95398 whole entry, looked up): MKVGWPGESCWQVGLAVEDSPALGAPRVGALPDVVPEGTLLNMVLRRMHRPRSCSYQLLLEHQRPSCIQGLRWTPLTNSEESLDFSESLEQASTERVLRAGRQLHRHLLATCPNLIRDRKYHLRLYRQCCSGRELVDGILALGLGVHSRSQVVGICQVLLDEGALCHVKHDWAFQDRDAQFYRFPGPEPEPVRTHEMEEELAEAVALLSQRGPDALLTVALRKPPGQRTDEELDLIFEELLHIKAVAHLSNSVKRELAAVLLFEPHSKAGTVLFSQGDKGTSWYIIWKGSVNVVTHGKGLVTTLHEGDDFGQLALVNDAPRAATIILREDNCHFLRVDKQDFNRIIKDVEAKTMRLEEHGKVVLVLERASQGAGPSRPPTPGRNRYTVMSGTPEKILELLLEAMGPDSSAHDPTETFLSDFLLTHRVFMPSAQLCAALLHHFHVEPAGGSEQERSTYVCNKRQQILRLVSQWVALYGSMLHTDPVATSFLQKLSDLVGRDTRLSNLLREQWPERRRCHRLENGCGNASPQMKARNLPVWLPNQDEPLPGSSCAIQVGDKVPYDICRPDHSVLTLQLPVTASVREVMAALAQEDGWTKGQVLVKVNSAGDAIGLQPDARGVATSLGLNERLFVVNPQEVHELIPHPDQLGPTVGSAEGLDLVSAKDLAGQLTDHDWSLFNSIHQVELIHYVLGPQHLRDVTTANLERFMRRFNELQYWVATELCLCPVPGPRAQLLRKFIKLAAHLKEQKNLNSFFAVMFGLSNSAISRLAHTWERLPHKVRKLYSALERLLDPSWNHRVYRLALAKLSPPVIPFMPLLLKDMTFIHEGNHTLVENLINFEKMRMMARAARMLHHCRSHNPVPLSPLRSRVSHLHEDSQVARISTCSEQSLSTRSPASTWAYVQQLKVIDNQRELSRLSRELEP

In assay [2] the target is Rap guanine nucleotide exchange factor 4 (Homo sapiens) (UniProt Q8WZA2). Nature of the assay: Confirmatory qHTS for agonist of cAMP-regulated guanine nucleotide exchange factor 4 (EPAC2) (AID 1645884). Note: nearly all actives have a fitted effect of over 65% in size. Note: potency is the fitted concentration of half-maximal effect. The following applies: EPAC2 GEF activity, Rap1B-BODIPY-GDP fluorescence; series mostly up to 154 µM.
Chain of Rap guanine nucleotide exchange factor 4 (Homo sapiens) (Q8WZA2 whole entry, looked up): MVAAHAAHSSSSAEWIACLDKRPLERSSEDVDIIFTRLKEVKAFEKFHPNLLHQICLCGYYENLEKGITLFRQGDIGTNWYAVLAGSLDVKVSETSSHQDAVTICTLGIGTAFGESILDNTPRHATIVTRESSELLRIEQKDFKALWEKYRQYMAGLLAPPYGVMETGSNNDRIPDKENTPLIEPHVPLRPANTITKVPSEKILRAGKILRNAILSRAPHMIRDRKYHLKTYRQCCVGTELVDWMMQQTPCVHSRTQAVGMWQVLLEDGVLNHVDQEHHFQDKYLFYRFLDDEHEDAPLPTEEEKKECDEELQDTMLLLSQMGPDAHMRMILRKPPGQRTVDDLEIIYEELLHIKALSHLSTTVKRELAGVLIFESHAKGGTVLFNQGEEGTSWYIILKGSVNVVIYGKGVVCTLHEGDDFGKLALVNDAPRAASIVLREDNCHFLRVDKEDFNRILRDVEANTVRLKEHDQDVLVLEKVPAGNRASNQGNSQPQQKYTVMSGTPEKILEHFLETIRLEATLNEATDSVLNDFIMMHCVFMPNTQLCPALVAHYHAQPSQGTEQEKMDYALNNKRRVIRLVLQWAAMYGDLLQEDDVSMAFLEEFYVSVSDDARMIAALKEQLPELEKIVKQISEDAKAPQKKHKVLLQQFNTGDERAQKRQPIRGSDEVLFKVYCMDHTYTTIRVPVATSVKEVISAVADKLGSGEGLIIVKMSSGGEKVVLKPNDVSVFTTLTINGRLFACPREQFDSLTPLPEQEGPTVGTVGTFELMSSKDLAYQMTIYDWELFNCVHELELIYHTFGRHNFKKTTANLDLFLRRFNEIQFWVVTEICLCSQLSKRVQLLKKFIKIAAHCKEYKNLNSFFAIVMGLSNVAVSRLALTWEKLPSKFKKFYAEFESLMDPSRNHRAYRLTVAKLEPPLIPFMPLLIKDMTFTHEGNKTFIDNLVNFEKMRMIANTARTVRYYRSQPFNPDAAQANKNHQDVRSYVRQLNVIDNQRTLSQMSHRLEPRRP
For assay [3], the target named is Rap guanine nucleotide exchange factor 3 (Homo sapiens) (UniProt O95398). Nature of the assay: Counterscreen qHTS for antagonist of cAMP-regulated guanine nucleotide exchange factor 3 (EPAC1) (AID 1645888).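 Note: fluorescence loss as bound BODIPY-GDP is released from Rap1B.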 Conditions: Rap1B-BODIPY-GDP nucleotide exchange, fluorescence; series mostly up to 154 µM. In short, it runs like this:
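Rap1B-BODIPY-GDP 250 nM + GDP 50 uM; cpds 7-pt, final 9.74 nM–152 uM (activator mode) or from 7.32 nM upwards (inhibitor mode); RT; FI 480/540 nm at 5 and 30 min, then ± cAMP, reread.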
(The purpose of a counterscreen is to sort out artefacts and off-target activity.)

The source of these data is PubChem BioAssay (NCATS).

Molecules are shown by their SMILES. Records with an inconclusive call do not appear. Activity calls are given as the source filed them. Calls come from the whole dose curve; as a rule, active = well fitted curve in the direction sought with a large enough effect; inconclusive = small, poorly fitted or top-dose-only effect, or another doubt; inactive = no such curve, though single readings can be large; an effect the other way counts as inactive or inconclusive.

For the compound `Cc1ccc(CN(Cc2ccco2)C(=O)c2ccccc2Br)o1`, the Potency result in assay [1], in assay [2] and in assay [3] was “inactive” throughout.

Consider `CC(=O)C1=CCC(c2ccccc2Cl)N(S(=O)(=O)c2ccc(C)cc2)C1` (centres undefined), for which the Potency result in assay [1], in assay [2] and in assay [3] was “inactive” throughout.

Turning to `CCOC1=C2[C@@H](CN(S(=O)(=O)c3ccc(C)cc3)[C@H]2c2ccccc2Cl)[C@H]2C(=O)NC(=O)[C@H]2C1`, the Potency result in assay [1], in assay [2] and in assay [3] was “inactive” in each case.

With `CC(=O)NC(C)(c1ccccc1)c1nc(-c2cc(F)cc(F)c2)cs1` (centres undefined), the Potency result in assay [1], in assay [2] and in assay [3] was “inactive” throughout.

With `Cc1oc2ccc(O)c(CN3CCCCC3)c2c1C(=O)Nc1cccc(C(F)(F)F)c1`, the Potency result in assay [1], in assay [2] and in assay [3] was “inactive” throughout.

Regarding `Oc1ccc(NCc2ccccc2OCc2ccccc2Cl)cc1`, the Potency entry in assay [1], in assay [2] and in assay [3] was “inactive” in each case.

Regarding `CCc1noc(C)c1C(=O)Nc1nc2c(C)cc(C)cc2s1`, the Potency result in assay [1], in assay [2] and in assay [3] was “inactive” in each case.

For `COCCCNC(=O)c1ccc2c3c(onc13)-c1ccccc1C2=O`, the Potency result in assay [1], in assay [2] and in assay [3] was “inactive” each time.

With `Cc1cc(Cl)ccc1Oc1ccccc1C(=O)CC#N`, the Potency entry in assay [1], in assay [2] and in assay [3] was “inactive” each time.

For `CN1CCc2nc3sc(C(=O)C45CC6CC(CC(C6)C4)C5)c(N)c3cc2C1`, the Potency result in assay [1] and in assay [3] was “inactive” in each case. The Potency in assay [2] was 100 µM (active).

On to `CCOC(=O)c1ccc(NC(=O)c2c(N)n(Cc3ccccc3)c(=O)[nH]c2=O)cc1`, for which the Potency result in assay [1], in assay [2] and in assay [3] was “inactive” in each case.

On to `CN(CC(=O)Nc1ccc(F)cc1)C(=O)c1cc(-c2ccco2)nc2ccccc12`, for which the Potency result in assay [1], in assay [2] and in assay [3] was “inactive” throughout.

As to `CCCCOC(=O)CCn1c(=S)oc2ccccc21`, the Potency entry in assay [1], in assay [2] and in assay [3] was “inactive” in each case.

For `O=C(Cc1ccc(F)cc1)Nc1ccccc1Sc1ccccc1`, the Potency entry in assay [1], in assay [2] and in assay [3] was “inactive” in each case.

With `CC(C)n1c(CNC(=O)c2ccccc2F)nnc1SCC(=O)NC1CCCCC1`, the Potency entry in assay [1], in assay [2] and in assay [3] was “inactive” throughout.

With `CC(C)NC(=O)c1sc2nc(-c3cccs3)cc(-c3cccs3)c2c1N`, the Potency entry in assay [1], in assay [2] and in assay [3] was “inactive” in each case.

Take `O=C(NC1CC1)C1CCN(S(=O)(=O)c2cc([N+](=O)[O-])ccc2Cl)CC1`: the Potency entry in assay [1], in assay [2] and in assay [3] was “inactive” in each case.

Take `COc1cc(/C=C/C(=O)c2ccc3c(c2)OCCO3)cc(Br)c1OCC(=O)N(C)C`: the Potency entry in assay [1], in assay [2] and in assay [3] was “inactive” each time.
